Experimental findings from paper PMC8384837, “Expanding the binding specificity for RNA recognition by a PUF domain” are described below.

Common to all, as to assay: yeast three-hybrid, YBZ-1, SC-Leu-His + 0.5 mM 3-AT, 4 days
Settings in all cases: tags: N-Gal4 AD-HA kept; label: inside an RPR1-promoter hybrid RNA with tandem MS2 sites; ssRNA

One assay addresses PUM1 PUF domain R5-KRE (Homo sapiens, UniProt Q14671 828-1176, C1007K;Q1011E). The procedure, abridged:
(§1)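 Matching RNA elements and Pumilio-1 PUF domain libraries, randomized at the three base-contacting residues of every repeat, were co-expressed from a centromeric plasmid in strain YBZ-1 (LexA–MS2 coat fusion, HIS3 reporter). The repeat regions were PCR-amplified and Illumina-sequenced from cells grown four days on SC-Leu (input) or SC-Leu-His + 0.5 mM 3-AT (selection). The interaction score is the log change in variant frequency from input to selection. It is computed in log2, with a pseudocount of 1 for absent variants.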

The next assay concerns the target PUM1 PUF domain R5-KSW (Homo sapiens, UniProt Q14671 828-1176, C1007K;R1008S;Q1011W). The method, boiled down: as §1
For a further assay, the target named is PUM1 PUF domain R3-GYF (Homo sapiens, UniProt Q14671 828-1176, C935G;R936Y;Q939F). The procedure, abridged:
as §1

Another assay addresses PUM1 PUF domain R3-YRF (Homo sapiens, UniProt Q14671 828-1176, C935Y;Q939F). The procedure, abridged:
as §1

For the next assay, the target named is PUM1 PUF domain R3-RQE (Homo sapiens, UniProt Q14671 828-1176, C935R;R936Q;Q939E). The procedure, abridged: as §1
The target of the next assay is PUM1 PUF domain R3-RQP (Homo sapiens, UniProt Q14671 828-1176, C935R;R936Q;Q939P). The procedure, abridged:
as §1

A further assay has as its target PUM1 PUF domain R8-YYK (Homo sapiens, UniProt Q14671 828-1176, N1122Y;Q1126K). The method, boiled down:
as §1

The target in the next assay is PUM1 PUF domain R4-NRR (Homo sapiens, UniProt Q14671 828-1176, H972R;Q975R). The procedure, abridged: as §1
The target of another assay is PUM1 PUF domain R7-ERQ (Homo sapiens, UniProt Q14671 828-1176, S1079E;N1080R;E1083Q). The method, boiled down: as §1
Chain of PUM1 PUF domain R7-ERQ (Q14671 828-1176 S1079E/N1080R/E1083Q): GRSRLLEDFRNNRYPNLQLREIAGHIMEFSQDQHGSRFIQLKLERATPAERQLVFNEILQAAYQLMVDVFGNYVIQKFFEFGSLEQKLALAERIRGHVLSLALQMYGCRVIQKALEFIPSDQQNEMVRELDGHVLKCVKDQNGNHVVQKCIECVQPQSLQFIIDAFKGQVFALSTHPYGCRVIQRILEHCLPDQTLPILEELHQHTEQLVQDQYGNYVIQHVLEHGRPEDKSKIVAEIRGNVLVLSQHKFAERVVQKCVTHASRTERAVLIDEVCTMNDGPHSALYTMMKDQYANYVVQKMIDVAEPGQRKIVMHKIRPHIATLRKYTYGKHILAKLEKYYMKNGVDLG

Chain of PUM1 PUF domain R5-KRE (Q14671 828-1176 C1007K/Q1011E): as the sequence (Q14671 828-1176 S1079E/N1080R/E1083Q) above, with C180K, Q184E, E252S, R253N, Q256E counted along it
Chain of PUM1 PUF domain R5-KSW (Q14671 828-1176 C1007K/R1008S/Q1011W): as the sequence (Q14671 828-1176 S1079E/N1080R/E1083Q) above, with C180K, R181S, Q184W, E252S, R253N, Q256E counted along it

Consider “GGCUAGAACUAGUGGAUCCCCCGGCGCCCGGCGGCUCGAGCCCGGGUAAGUGUCAAUAGUCUGCAUGCCGCCGGGCGCCAUGCCUGCAGGUCGACUCUAGAAAACAUG”, for which the binding signal was 2.98 log2 enrichment (interaction score) in the assay with PUM1 PUF domain R5-KRE and 2.82 log2 enrichment (interaction score) in the assay with PUM1 PUF domain R5-KSW. In the case of “GGCUAGAACUAGUGGAUCCCCCGGCGCCCGGCGGCUCGAGCCCGGGUAAGUGUAAAUAGUCUGCAUGCCGCCGGGCGCCAUGCCUGCAGGUCGACUCUAGAAAACAUG”, the results for the binding signal with PUM1 PUF domain R3-GYF and with PUM1 PUF domain R3-YRF were 5.74 log2 enrichment (interaction score) and 1.16 log2 enrichment (interaction score), respectively.

For the sequence “GGCUAGAACUAGUGGAUCCCCCGGCGCCCGGCGGCUCGAGCCCGGGUAAGUGUAAUUAGUCUGCAUGCCGCCGGGCGCCAUGCCUGCAGGUCGACUCUAGAAAACAUG”, the figures for the binding signal in the assay with PUM1 PUF domain R3-RQE and with PUM1 PUF domain R3-RQP were 2.81 log2 enrichment (interaction score) and 3.85 log2 enrichment (interaction score), respectively.

With “GGCUAGAACUAGUGGAUCCCCCGGCGCCCGGCGGCUCGAGCCCGGGUAAGCGUAAAUAGUCUGCAUGCCGCCGGGCGCCAUGCCUGCAGGUCGACUCUAGAAAACAUG”, the binding signal in the assay with PUM1 PUF domain R8-YYK is 4.78 log2 enrichment (interaction score).

As for “GGCUAGAACUAGUGGAUCCCCCGGCGCCCGGCGGCUCGAGCCCGGGUAAGUGUAUAUAGUCUGCAUGCCGCCGGGCGCCAUGCCUGCAGGUCGACUCUAGAAAACAUG”, the binding signal in the assay with PUM1 PUF domain R4-NRR is 1.51 log2 enrichment (interaction score). The same measure, in the same setting: the value for “GGCUAGAACUAGUGGAUCCCCCGGCGCCCGGCGGCUCGAGCCCGGGUAAGUGUACAUAGUCUGCAUGCCGCCGGGCGCCAUGCCUGCAGGUCGACUCUAGAAAACAUG” was 3.57 log2 enrichment (interaction score). In the case of “GGCUAGAACUAGUGGAUCCCCCGGCGCCCGGCGGCUCGAGCCCGGGUAAGUCUAAAUAGUCUGCAUGCCGCCGGGCGCCAUGCCUGCAGGUCGACUCUAGAAAACAUG”, in the assay with PUM1 PUF domain R7-ERQ, the binding signal was 2.6 log2 enrichment (interaction score).

Take “GGCUAGAACUAGUGGAUCCCCCGGCGCCCGGCGGCUCGAGCCCGGGUAAGUGUAAGUAGUCUGCAUGCCGCCGGGCGCCAUGCCUGCAGGUCGACUCUAGAAAACAUG”: the binding signal in the assay with PUM1 PUF domain R3-YRF was 5.65 log2 enrichment (interaction score).
